Results filed as inconclusive are left out. A call without a number means that no potency is given here. Active and inactive are the calls of the source. Calls follow the shape of the dose curve; as a rule, active = well fitted inhibition curve with a large enough effect; inconclusive = small, poorly fitted or top-dose-only effect; inactive = flat fitted curve, though single readings scatter.

Sequence of Glutathione peroxidase 1 (Homo sapiens) (P07203 whole entry, looked up): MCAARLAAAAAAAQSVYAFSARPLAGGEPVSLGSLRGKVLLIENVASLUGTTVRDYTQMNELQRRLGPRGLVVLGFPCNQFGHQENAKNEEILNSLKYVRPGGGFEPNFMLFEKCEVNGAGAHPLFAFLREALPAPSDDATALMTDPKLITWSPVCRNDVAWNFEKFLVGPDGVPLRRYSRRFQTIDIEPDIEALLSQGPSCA

In the assay the target is Glutathione peroxidase 1 (Homo sapiens) (UniProt P07203). The assay is described as follows: Primary qHTS Assay for Inhibitors of Recombinant Selenoprotein Glutathione Peroxidase 1 (GPX1) (AID 1845191). Also: nearly all actives have a fitted effect of over 65% in size. The conditions noted are these: recombinant GPX1, GR-coupled NADPH fluorescence, 15 min; series mostly up to 27.7 µM. In short, it runs like this:
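NADPH consumption tracked by fluorescence at 340/450 nm between t=0 and t=15 min, room temperature. Final mix: 10 nM GPX1, 100 nM glutathione reductase, 1 mM GSH, 0.5 mM NADPH, 0.5 mM cumene hydroperoxide, 0.01% BSA; 30 min compound–enzyme preincubation.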
Background: In qHTS, concentration-response curves come from the screen itself.
As for `C/C=C1/[C@H](O[C@@H]2O[C@H](CO)[C@@H](O)[C@H](O)[C@H]2O)OC=C(C(=O)OC)[C@H]1CC(=O)OCCc1ccc(O)c(O)c1`, the Potency entry is “inactive”. For `COc1cc(CCCO)ccc1O[C@@H]1O[C@H](CO)[C@@H](O)[C@H](O)[C@H]1O`, the Potency entry was “inactive”.

On to `CCC(C)C(=O)OC[C@H]1O[C@H](O[C@H]2O[C@H](CO)[C@@H](O)[C@H](O)[C@H]2O)[C@H](O)[C@@H](O)[C@@H]1O` (some centres undefined), for which the Potency entry is “inactive”. `CCCN1CCC[C@@H](c2cccc(S(C)(=O)=O)c2)C1`: the Potency result was “inactive”. In the case of `CO[C@@H]1[C@]2(O)C(=O)N3/C=C\C(C)(C)c4[nH]c5ccccc5c4/C=C\3C(=O)N2[C@]23[C@H](CO)C(C)(C)N2c2ccccc2[C@]13O`, the Potency entry was “inactive”. Take `C/C=C/C1OC2=C(C(=O)OC2(C)O)C(O)C1O` (centres undefined): the Potency result was “inactive”.

Turning to `O=C(NC/C=C/CN1CCN(c2cccc(Cl)c2Cl)CC1)c1ccc(-c2ccccn2)cc1`, the Potency entry is “inactive”. As for `C/C(=C\CC/C(C)=C/CC[C@]1(C)CCc2cc(O)cc(C)c2O1)CC/C=C(\C)C(=O)O`, the entry is “inactive”; as for `CC(=O)OC1C(CO)OC(O[C@H]2[C@H](OC(=O)[C@]34CCC(C)(C)C[C@H]3C3=CCC5[C@@]6(C)CC[C@H](O[C@@H]7O[C@H](C(=O)O)[C@@H](O)[C@H](O[C@@H]8OC[C@@H](O)[C@H](O)[C@H]8O)[C@H]7O[C@@H]7O[C@H](CO)[C@H](O)[C@H](O)[C@H]7O)[C@@](C)(C=O)C6CC[C@@]5(C)[C@]3(C)C[C@H]4O)O[C@H](C)[C@H](OC3OC(C)C(OC4OCC(O)C(O)C4O)C(O)C3O)[C@@H]2O)C(O)C1O` (some centres undefined), “inactive”.
